Data on three molecules can be found in PubChem BioAssay.

Test [1] in a line: reducers of endogenous Her2 protein level, primary screen, SKBR3 breast tumor cells, AlphaScreen, ATP viability (AID 461;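 active = Her2 level under about 52% in both replicate screens, with viability over 70% of control, limit read from the data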;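 for Her2 level: lower value means less Her2 protein in the cells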;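 for viability: percent of carrier control wells set as 100% viability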). Conditions: 18-24 h, measured here: SKBR3 viability, ATP luminescence, at 10 µM.
Test [2] deals with Receptor tyrosine-protein kinase erbB-2 (Homo sapiens) (UniProt P04626). Described as above. Conditions: 18-24 h, at 10 µM, stronger effect = lower value.
Test [3] in a line: SK-BR-3 cell growth inhibitors, pilot screen, 24 h, human (AID 572;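 active = viability at or below 10% of carrier control in both of two separate runs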;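 note: compound exposure lasted between 18 and 24 h rather than exactly 24 h; 100% = carrier-treated control wells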). As to conditions: SK-BR-3 viability, CellTiter-Glo luminescence, at 10 µM, stronger effect = lower value.
A short description of test [4]: HUVEC growth inhibition – cell-based, human, primary screen (AID 575).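 Note: 100% = median of untreated cell wells with 0.1% DMSO on each plate.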 As to conditions: HUVEC proliferation, CellTiter-Glo luminescence, 72 h; at 10 µM; stronger effect = lower value.
A short description of test [5]: growth inhibitors of H69AR lung tumor, primary screen, human, duplicate replicates (AID 580;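 active = viability at or under a set limit in both replicates, limit being median viability minus 3 SD, cut at about 48% in these data, passing the limit was not always enough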;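 note: 100% = mean luminescence of untreated wells and 0% = no signal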). Conditions: H69AR lung tumor cells viability, ATP luminescence, 72 h; at 10 µM; stronger effect = lower value.
Test [6] in a line: reversal of MRP1-mediated doxorubicin resistance, pilot screen, H69AR cells, doxorubicin co-treatment (AID 601;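 active = viability loss from added drug above about 55%, and viability with drug at most 40%, in both replicates, limit read from the data, passing the limit was not always enough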). As to conditions: CellTiter-Glo, 72 h, at 10 µM; for differential viability (reversal): stronger effect = higher value.
The nature of test [7]: 384-well plate pilot, post-Golgi transport modulator project, inhibition of yeast transport mutant growth (AID 636; in the data active = inhibition above about 31%). As to conditions: absorbance 615 nm, about 18 h, stronger effect = higher value.
Test [8] in a line: growth suppression of yeast trafficking mutant, preliminary HTS, modulators of trafficking downstream of Golgi apparatus project, 1536-format plate, OD 615 nm (AID 637; in the data active = inhibition above about 30%). Conditions: yeast transport mutant growth, absorbance 615 nm, 18 h; stronger effect = higher value.
Test [9] in a line: OD615 S. cerevisiae growth inhibition, permissive medium, pilot counter-assay, permissive growth control for S. cerevisiae lifespan shortening project (AID 705;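 active = growth inhibition above 25% in both replicates, a cutoff set 3 SD above the mean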). As to conditions: OD615, 24 h, at 10 µM, stronger effect = higher value.
A short description of test [10]: Restrictive medium S. cerevisiae growth inhibition, OD615, pilot screen of yeast lifespan reduction project, restrictive growth control (AID 706;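 active = growth inhibition above a set limit, 3 SD over mean compound inhibition, in both replicates, cut at about 43% in these data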;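 note: modified DeaD lifespan yeast strain shifted to restrictive glucose medium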). As to conditions: OD615, 48 h, at 10 µM, stronger effect = higher value.
The nature of test [11]: viability gain of MRP-1-high H69AR cells under doxorubicin, pilot screen, MRP-1 activator project, CellTiter-Glo, duplicate (AID 807;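 active = viability increase at or above a cutoff of the median across tested compounds plus 3 SD, cut at about 8.5% in these data, passing the limit was not always enough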;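 note: compound pretreatment 18-22 h then 72 h combined with doxorubicin; 0% = doxorubicin alone and 100% = vehicle without doxorubicin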). As to conditions: H69AR viability with doxorubicin, CellTiter-Glo luminescence; at 10 µM; stronger effect = higher value.
The nature of test [12]: growth suppression of beta-catenin knockout HCT116, pilot screen, human colon tumor cells (AID 823;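 active = cell viability at or below a set limit in both duplicate runs, the limit being the all-compound median minus 4 SD, cut at about 23% in these data, passing the limit was not always enough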;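 note: 0% = wells killed by 20 µM Hyamine and 100% = untreated DMSO cell wells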). Conditions: CellTiter-Glo, 60 h, at 10 µM, stronger effect = lower value.
The nature of test [13]: growth suppression of PTEN-deleted HCT116, pilot screen, cell-based, HCT116 clonal line, CellTiter-Glo (AID 824;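 active = viability at or below 27.92% in each of two runs, the all-compound median minus 4 SD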;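 note: 0% = 20 µM Hyamine control and 100% = vehicle cell control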). Conditions: 60 h, at 10 µM, stronger effect = lower value.
Test [14] is described as follows: inhibitors of the yeast RAM network, pilot screen, dse1pr::URA3 reporter, 5-FOA selection (AID 869;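 active = inhibition over a set limit, the all-compound mean plus 3 SD, in both replicate runs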;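 note: 0% = DMSO wells with no growth and 100% = 10 µM 1-NA-PP1 with full growth; RAM network block rescues cells from 5-FOA so hits raise OD615 growth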). As to conditions: S. cerevisiae dse1pr::URA3 5-FOA growth, OD615, 2 d; at 10 µM; stronger effect = higher value; strain carries analog-sensitive mutant Cbk1 kinase.
The nature of test [15]: RAM signaling pathway blockade in yeast – S. cerevisiae, Pdr1DBD-CYC8 efflux-inhibited sensitized strain, primary screen (AID 1298;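 active = RAM network inhibition above 8.4% in each of two replicates, 3 SD over the compound average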;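 note: 0% = DMSO untreated cells without growth and 100% = 10 µM 1-NA-PP1 full growth; higher means more yeast growth rescued from 5-FOA killing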). As to conditions: S. cerevisiae cbk1-as DSE1-URA3 strain, 5-FOA growth OD615, 2 d; at 50 µM; stronger effect = higher value.
Setting [16] is: H69AR cells + 2 uM doxorubicin, measured here: viability with 2 uM doxorubicin, stronger effect = lower value.
[17] abbreviates: H69AR cells, compound alone cytotoxicity.

The structures appear in SMILES notation. Inconclusive results are not listed. Calls of active or inactive are those of the source.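 Rule for the calls, unless noted: active = viability at or below 30% in both replicate assays; inconclusive = viability at or below 30% in just one of the two assays; inactive = the rest.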

Sequence of Receptor tyrosine-protein kinase erbB-2 (Homo sapiens) (P04626 whole entry, looked up): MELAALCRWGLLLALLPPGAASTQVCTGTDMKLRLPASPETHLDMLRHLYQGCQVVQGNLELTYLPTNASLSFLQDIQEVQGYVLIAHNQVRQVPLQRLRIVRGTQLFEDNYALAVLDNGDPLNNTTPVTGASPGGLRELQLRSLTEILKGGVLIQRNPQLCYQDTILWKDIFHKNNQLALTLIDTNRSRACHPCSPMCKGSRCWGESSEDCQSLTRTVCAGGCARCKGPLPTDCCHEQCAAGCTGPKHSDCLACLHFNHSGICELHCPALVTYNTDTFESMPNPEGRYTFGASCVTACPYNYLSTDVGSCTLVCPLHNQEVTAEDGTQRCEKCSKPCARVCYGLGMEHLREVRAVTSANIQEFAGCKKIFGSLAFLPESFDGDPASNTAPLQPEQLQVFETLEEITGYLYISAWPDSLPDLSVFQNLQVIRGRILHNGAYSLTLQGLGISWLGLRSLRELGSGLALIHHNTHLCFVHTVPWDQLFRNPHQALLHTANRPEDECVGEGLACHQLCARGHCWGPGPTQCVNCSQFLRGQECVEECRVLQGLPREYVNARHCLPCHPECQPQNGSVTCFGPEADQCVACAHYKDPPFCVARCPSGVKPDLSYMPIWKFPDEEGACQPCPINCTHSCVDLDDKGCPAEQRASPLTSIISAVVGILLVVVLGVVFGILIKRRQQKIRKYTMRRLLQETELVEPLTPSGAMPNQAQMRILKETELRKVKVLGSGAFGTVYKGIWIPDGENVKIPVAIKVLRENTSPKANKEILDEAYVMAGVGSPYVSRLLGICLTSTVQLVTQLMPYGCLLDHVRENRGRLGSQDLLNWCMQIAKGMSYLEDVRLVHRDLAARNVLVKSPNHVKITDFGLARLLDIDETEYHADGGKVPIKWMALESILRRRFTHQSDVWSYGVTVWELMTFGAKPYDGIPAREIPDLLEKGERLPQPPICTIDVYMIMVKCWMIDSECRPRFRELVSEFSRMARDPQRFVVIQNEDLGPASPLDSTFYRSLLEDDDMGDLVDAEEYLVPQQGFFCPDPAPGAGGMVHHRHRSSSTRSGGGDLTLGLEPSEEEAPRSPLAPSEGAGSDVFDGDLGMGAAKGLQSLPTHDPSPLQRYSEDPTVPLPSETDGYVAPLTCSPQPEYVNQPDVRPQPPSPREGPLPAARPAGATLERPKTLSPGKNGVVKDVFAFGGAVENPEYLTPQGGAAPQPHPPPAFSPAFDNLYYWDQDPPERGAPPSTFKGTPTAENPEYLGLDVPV

Turning to `Cc1ccc2oc(=O)c3cnn(CC(=O)N4CCCc5ccccc54)c3c2c1`, the viability in test [1] was 100%; in [3] it was 100% (inactive); in test [4], 89.8% (inactive); in test [5], 74.8% (inactive); in test [6] (setting [16]), 60.9%; in test [6] (setting [17]), 74.8%. For the same molecule, the viability is 91.3% (inactive) in [12] and 82.3% (inactive) in test [13]. For the same molecule, the Her2 level in test [2] was 98.5% (inactive). Moreover, the differential viability (reversal) in test [6] (H69AR cells + 2 uM doxorubicin) was 13.9% (inactive). The inhibition is -2.67% (inactive) in test [7], -0.82% (inactive) in [8] and 3.85% (inactive) in test [14]. Besides, the values for the growth inhibition in [9] and in test [10] were -12.4% (inactive) and -5.59% (inactive), respectively. For the same molecule, in test [11], the viability increase was -3.17% (inactive). Further, the RAM network inhibition in test [15] was 6.86% (inactive).
As to `c1nc(NCC2CCCO2)c2[nH]cnc2n1` (stereo unspecified), the viability in test [1] was 83.5%; in test [3] it was 83.5% (inactive); in test [4], 93.4% (inactive); in test [5] it was 91.1% (inactive); in test [6] (setting [16]) it was 83.3%; in test [6] (setting [17]) it was 91.1%. In addition, the viability is 100% (inactive) in [12] and 99.7% (inactive) in [13]. For the same molecule, the Her2 level in test [2] is 91.5% (inactive). Further, the differential viability (reversal) in test [6] (H69AR cells + 2 uM doxorubicin) was 7.82% (inactive). Besides, the values for the inhibition in test [7], in test [8] and in [14] were -1.84% (inactive), 4% (inactive) and 1.3% (inactive), respectively. For the same molecule, the growth inhibition in [9] is -10% (inactive); in [10], -5.46% (inactive). Also, the viability increase in [11] was 0.98% (inactive). Also, in test [15], the RAM network inhibition is 1.7% (inactive).
`C=CCn1c(=O)n(CCOC)c(=O)c2sc3ccccc3c21`: the viability in test [1] was 85%; in [3], 85% (inactive); in test [4], 87.4% (inactive); in test [5], 86.8% (inactive); in [6] (setting [16]), 100%; in [6] (setting [17]) it was 86.8%. In addition, the viability was 89.9% (inactive) in [12] and 86.7% (inactive) in test [13]. Besides, in test [2], the Her2 level was 105% (inactive). The differential viability (reversal) in [6] (H69AR cells + 2 uM doxorubicin) is -13.7% (inactive). Also, the inhibition in test [7] was -0.53% (inactive); in test [8] it was 4.33% (inactive); in test [14] it was 0.25% (inactive). For the same molecule, the growth inhibition was -13.3% (inactive) in test [9] and -5.77% (inactive) in test [10]. The viability increase in test [11] is -4.03% (inactive). For the same molecule, the RAM network inhibition in test [15] was 1.71% (inactive).
